{"source": "PubChem BioAssay AID1117283", "about": "(Broad Institute, 2014)", "note": "Measured potencies and affinities stand elsewhere. Unmarked numbers belong to inactive results.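 How the source made its calls: active means fluorescent signal decreased by at least 40%; inconclusive means no clear call, values can overlap the other calls; inactive means the rest, including activity opposite to the expected direction.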"}
{"assay": "inhibition of fibronectin matrix deposition – AH1F cells, Alexa488-fibronectin fluorescence, cherry-pick, set 2, dose response (AID 1117283);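 further: AH1F fibroblasts given Alexa488-labelled fibronectin at 24 nM final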", "details": "AH1F fibroblasts, overnight; series mostly up to 35 µM; activity change, negative = inhibition: at the top concentration"}
{"smiles": "COCC(C)n1c(SCc2nc(N)nc(Nc3ccccc3C)n2)nc2ccccc2c1=O", "note": "(stereo unspecified)", "activity change, negative = inhibition": "-3.15%"}
{"smiles": "N#C[C@H]1[C@H](c2ccccc2C2=CCCCC2)[C@H](CO)N1S(=O)(=O)c1ccccc1", "activity change, negative = inhibition": "-0.083%"}
{"smiles": "COc1cccc(-c2ccc3c(c2)[C@H]2[C@H](CCN2S(=O)(=O)c2cccc(OC)c2)[C@@H](CO)N3)c1", "activity change, negative = inhibition": "-7.16%"}
{"smiles": "CN(C)C(=O)c1ccc(-c2ccc3c(c2)[C@@H]2[C@@H](CCN2C(=O)c2ccc(F)cc2)[C@H](CO)N3C)cc1", "activity change, negative = inhibition": "10.2%"}
{"smiles": "CN(C)C(=O)c1ccc(-c2ccc3c(c2)[C@H]2[C@H](CCN2C(=O)c2ccc(F)cc2)[C@@H](CO)N3C)cc1", "activity change, negative = inhibition": "9.06% [at 30 µM]"}
{"smiles": "O=C(Nc1ccccc1F)N1C[C@@H]2[C@H](c3ccccc31)[C@@H](CO)N2C(=O)C1CC1", "activity change, negative = inhibition": "0.595%"}
{"smiles": "C[C@H]1CN([C@@H](C)CO)C(=O)c2cccc(NC(=O)Nc3ccc(C(F)(F)F)cc3)c2O[C@H]1CN(C)C(=O)Nc1cccc2ccccc12", "activity change, negative = inhibition": "9.1%"}
{"smiles": "Cc1cccc(NC(=O)Nc2ccc(S(=O)(=O)Nc3onc(C)c3C)cc2)c1", "activity change, negative = inhibition": "-5.54%"}
{"smiles": "O=S(=O)(c1cccc(F)c1)N1CC[C@@H]2[C@H]1c1cc(-c3cccc(F)c3)ccc1N[C@@H]2CO", "activity change, negative = inhibition": "-11.1%"}
{"smiles": "C[C@@H]1CN([C@@H](C)CO)C(=O)c2cc(-c3ccncc3)cnc2O[C@@H]1CN(C)C(=O)Cc1cccnc1", "activity change, negative = inhibition": "0.086%"}
{"smiles": "CN(C)C(=O)c1ccc(-c2ccc3c(c2)[C@H]2[C@H](CCN2C(=O)c2ccc(F)cc2)[C@H](CO)N3C)cc1", "activity change, negative = inhibition": "-3.09%"}
